In PubChem BioAssay:
Values without a mark were called inactive. For some of these results: Entries with a potency or affinity are not part of this list. The source made the active and inactive calls. Unless noted, the rule behind the calls is not given here.

What was measured:
[1] = antimalarial activity against Dd2 strain (AID 2302;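 active = growth inhibition above 50% at the single 2 µM test dose, taken to imply half-maximal potency below 2 µM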;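 note: 0% = DMSO untreated growth and 100% = chloroquine plus artemisinin killed control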); settings: P. falciparum Dd2 in RBCs, LDH growth readout, 72 h; at 2 µM; active compounds read high
[2] = HepG2 cytotoxicity, primary screen, cytotoxicity control for P. falciparum antimalarial project, cell-based, ATP luminescence (AID 2303;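 active = inhibition above 50%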;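 note: 0% = DMSO wells and 100% = digitonin-killed cells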); settings: HepG2 viability, 24-48 h, at 10 µM, active compounds read high
[3] = target: L-lactate dehydrogenase (Plasmodium falciparum (isolate CDC / Honduras)) (UniProt Q27743); assay: PfLDH activity inhibition – cell lysate, 3D7 strain, counter-screen for P. falciparum growth inhibition project (AID 2304);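 note: 0% = vehicle and 100% = reference inhibitor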; settings: P. falciparum 3D7 crude extract, LDH APAD/NBT absorbance; at 2 µM; active compounds read high
Sequence of L-lactate dehydrogenase (Plasmodium falciparum (isolate CDC / Honduras)) (Q27743 whole entry, looked up): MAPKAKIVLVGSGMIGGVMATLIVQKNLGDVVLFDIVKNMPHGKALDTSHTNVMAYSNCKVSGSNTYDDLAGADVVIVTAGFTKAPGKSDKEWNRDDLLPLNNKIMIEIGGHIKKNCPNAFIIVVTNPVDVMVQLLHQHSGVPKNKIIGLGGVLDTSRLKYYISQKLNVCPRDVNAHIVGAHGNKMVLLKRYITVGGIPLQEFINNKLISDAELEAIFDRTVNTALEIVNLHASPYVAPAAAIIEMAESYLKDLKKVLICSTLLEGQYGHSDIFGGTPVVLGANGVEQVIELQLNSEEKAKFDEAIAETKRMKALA

[4] = inhibition of 3D7 malaria parasite growth – strain 3D7 (AID 2306);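 note: 0% = DMSO wells and 100% = chloroquine plus artemisinin control wells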; settings: P. falciparum 3D7 erythrocytic growth, LDH absorbance, 72 h; at 2 µM; active compounds read high
[5] = target: Calcium-dependent protein kinase 1 (Plasmodium falciparum (isolate 3D7)) (UniProt P62344); assay: PfCDPK1 kinase inhibitors, biochemical, TCAMS library (AID 1159585; cut-off not given, nearly all actives have IC50 up to about 0.98 µM;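 note: inhibitors leave more ATP so luminescence rises with inhibition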); settings: recombinant PfCDPK1, Kinase-Glo ATP depletion luminescence
Sequence of Calcium-dependent protein kinase 1 (Plasmodium falciparum (isolate 3D7)) (P62344 whole entry, looked up): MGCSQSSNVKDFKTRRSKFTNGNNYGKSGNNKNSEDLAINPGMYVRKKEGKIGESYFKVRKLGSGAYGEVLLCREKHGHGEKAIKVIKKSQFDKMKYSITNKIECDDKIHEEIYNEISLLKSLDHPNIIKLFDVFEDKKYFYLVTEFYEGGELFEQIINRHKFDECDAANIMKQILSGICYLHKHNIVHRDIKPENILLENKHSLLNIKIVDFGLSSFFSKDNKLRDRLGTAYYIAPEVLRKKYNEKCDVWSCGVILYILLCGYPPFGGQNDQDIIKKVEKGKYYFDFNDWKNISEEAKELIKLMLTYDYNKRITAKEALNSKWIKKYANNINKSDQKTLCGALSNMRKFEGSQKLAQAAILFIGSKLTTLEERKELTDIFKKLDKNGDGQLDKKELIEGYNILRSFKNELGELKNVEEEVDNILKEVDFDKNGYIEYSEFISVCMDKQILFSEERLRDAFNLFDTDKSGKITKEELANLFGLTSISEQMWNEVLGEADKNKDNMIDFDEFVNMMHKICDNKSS

[6] = target: Plasmodium falciparum protein kinase 6 (PK6, PF3D7_1337100) (UniProt Q8IDW1); assay: PfPK6 kinase inhibitors, biochemical, TCAMS library (AID 1159586); settings: recombinant PfPK6, Kinase-Glo ATP depletion luminescence
Sequence of Plasmodium falciparum protein kinase 6 (PK6, PF3D7_1337100) (Q8IDW1 1-305): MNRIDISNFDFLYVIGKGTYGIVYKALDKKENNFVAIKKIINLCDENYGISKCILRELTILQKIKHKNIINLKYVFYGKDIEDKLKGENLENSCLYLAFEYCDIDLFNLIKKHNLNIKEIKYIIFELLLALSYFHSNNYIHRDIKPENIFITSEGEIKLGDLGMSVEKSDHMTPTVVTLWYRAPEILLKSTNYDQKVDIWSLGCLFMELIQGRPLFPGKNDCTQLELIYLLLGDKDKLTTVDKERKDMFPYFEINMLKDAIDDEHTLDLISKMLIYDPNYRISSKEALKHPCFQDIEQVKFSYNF

[7] = target: Protein kinase 7 (PK7), Plasmodium falciparum 3D7 (PF3D7_0213400) (UniProt Q7YTF7); assay: inhibition of Plasmodium PK7 catalytic activity – biochemical, TCAMS antimalarial set, Kinase-Glo luminescence (AID 1159587); settings: recombinant PfPK7, Kinase-Glo ATP depletion luminescence
Sequence of Protein kinase 7 (PK7), Plasmodium falciparum 3D7 (PF3D7_0213400) (Q7YTF7 1-343): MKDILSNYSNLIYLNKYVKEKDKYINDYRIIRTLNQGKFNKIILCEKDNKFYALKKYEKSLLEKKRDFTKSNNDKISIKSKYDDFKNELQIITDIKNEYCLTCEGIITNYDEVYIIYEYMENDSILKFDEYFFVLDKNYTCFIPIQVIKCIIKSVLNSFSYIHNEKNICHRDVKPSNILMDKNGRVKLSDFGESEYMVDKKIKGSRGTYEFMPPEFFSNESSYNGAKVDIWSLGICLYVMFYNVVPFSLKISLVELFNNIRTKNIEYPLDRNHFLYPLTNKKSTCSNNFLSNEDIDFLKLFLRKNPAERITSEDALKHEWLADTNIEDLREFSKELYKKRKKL

[8] = target: Calcium-dependent protein kinase 4 (Plasmodium falciparum (isolate 3D7)) (UniProt Q8IBS5); assay: PfCDPK4 kinase inhibitors, biochemical, TCAMS library (AID 1159588; cut-off not given, nearly all actives have IC50 up to about 0.91 µM); settings: recombinant PfCDPK4, Kinase-Glo ATP depletion luminescence
Sequence of Calcium-dependent protein kinase 4 (Plasmodium falciparum (isolate 3D7)) (Q8IBS5 whole entry, looked up): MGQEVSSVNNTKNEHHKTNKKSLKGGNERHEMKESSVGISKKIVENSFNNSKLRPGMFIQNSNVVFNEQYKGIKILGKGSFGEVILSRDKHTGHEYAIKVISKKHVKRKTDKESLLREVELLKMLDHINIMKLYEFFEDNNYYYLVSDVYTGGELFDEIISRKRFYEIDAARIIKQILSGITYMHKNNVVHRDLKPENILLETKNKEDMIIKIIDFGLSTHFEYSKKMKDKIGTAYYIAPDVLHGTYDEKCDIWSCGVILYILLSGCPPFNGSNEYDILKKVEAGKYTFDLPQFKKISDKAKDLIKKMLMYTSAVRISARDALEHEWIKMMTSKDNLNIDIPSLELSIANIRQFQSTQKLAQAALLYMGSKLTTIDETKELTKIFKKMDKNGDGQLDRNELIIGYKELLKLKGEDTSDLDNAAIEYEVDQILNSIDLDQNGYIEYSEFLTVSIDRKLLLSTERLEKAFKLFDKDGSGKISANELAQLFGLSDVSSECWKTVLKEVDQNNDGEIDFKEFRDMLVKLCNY

Row | SMILES | growth inhibition [1] | inhibition [2] | inhibition [3] [%] | growth inhibition [4] | outcome [5] | outcome [6] | outcome [7] | outcome [8]
1 | NC1=NC(c2ccccc2)(c2ccccc2)C(=O)N1Cc1ccccc1Br | 38% | 36% | 4 | 93% (active) | inactive | inactive | inactive | inactive
2 | CC(C)(CNC(=O)[C@@H]1CCCN(CCOc2ccc(F)c(F)c2)C1)c1nc(-c2ccc(Cl)c(O)c2)c(-c2ccncc2)[nH]1 | 77% (active) | 72% (active) | -1 | 101% (active) | inactive | inactive | inactive | inactive
3 | Cc1cc(OCCCN2CCN(CCN3CCOCC3)CC2)ccc1NC(=O)COc1ccc(Cl)cc1C(=O)c1cc(Cl)cc(C#N)c1 | 78% (active) | 30% | -3 | 99% (active) | inactive | inactive | inactive | inactive
4 | CCCCCCCCCCS(=O)(=O)N[C@H](COCc1cccc(Oc2ccccc2)c1)COP(=O)(O)OC | -3% | -1% | -8 | 87% (active) | inactive | inactive | inactive | inactive
5 | COc1ccc2nccc([C@@H](O)CN3CCC(NCc4cc5cccc(OCc6ccccc6)c5[nH]4)CC3)c2c1 | 40% | 13% | 1 | 101% (active) | inactive | inactive | inactive | inactive
6 | FC(F)(F)c1cccc(CCNc2nccc(NCc3ccccc3Cl)n2)c1 | 38% | 31% | 1 | 89% (active) | inactive | inactive | inactive | inactive
7 | O=C(Nc1nccs1)c1cc(-c2cccnc2)nc2ccc(Br)cc12 | 79% (active) | 7% | 5 | 100% (active) | inactive | inactive | inactive | inactive
8 | Cc1nc(N)nc(N)c1-c1ccc(Cl)cc1 | 0% | 15% | -4 | 96% (active) | inactive | inactive | inactive | inactive
9 | NS(=O)(=O)Cc1cccc(-c2ccnc3ccc(-c4cccc(S(N)(=O)=O)c4)cc23)c1 | 42% | 39% | -2 | 98% (active) | inactive | inactive | inactive | inactive
10 | Cc1cccc2[nH]c(-c3cccc(-c4cccc(NC(=O)c5ccc(C(N)=O)cc5)c4)c3)nc12 | 34% | 25% | 0 | 101% (active) | inactive | inactive | inactive | inactive
11 | Cc1noc(C)c1-c1cccc(CNCc2ccc(-c3cccc(-c4nc5ccc(F)cc5[nH]4)c3)cc2)c1 | 84% (active) | 37% | 4 | 102% (active) | inactive | inactive | inactive | inactive
12 | CCC(C)NC(=O)Nc1ccc(-c2cccc(-c3nc4c(C)cccc4[nH]3)c2)cc1 (stereo not drawn) | 83% (active) | 55% (active) | 6 | 102% (active) | inactive | inactive | inactive | inactive
13 | CC1CCCN(C(=O)C(C)Nc2cc(Cl)ccc2N2CCOCC2)C1 (stereo not drawn) | 96% (active) | -1% | -5 | 101% (active) | inactive | inactive | inactive | inactive
14 | Cc1ccc(NC(=O)c2cccc(CN3CCCN(CC4CCCCC4)CC3)c2)cc1F | 42% | 22% | -2 | 85% (active) | inactive | inactive | inactive | inactive
15 | CCN1CCc2c1cc(C(=O)N[C@@H](Cc1ccccc1)[C@H](O)CNC(C)(C)c1cccc(C(F)(F)F)c1)cc2N1CCCCS1(=O)=O | 99% (active) | 6% | -1 | 100% (active) | inactive | inactive | inactive | inactive
16 | COc1cccc(Nc2nc(C)cc(Nc3cccc(C#N)c3)n2)c1 | 92% (active) | -2% | -3 | 101% (active) | inactive | inactive | inactive | inactive
17 | CC(CNc1ccnc(Nc2ccc3[nH]c(=O)[nH]c3c2)n1)c1ccccc1 (stereo not drawn) | 2% | 50% (active) | 6 | 99% (active) | inactive | inactive | inactive | inactive
18 | O=C(Nc1ccc2nc3n(c(=O)c2c1)CCCCC3)C(=O)N1CCC(Cc2ccccc2)CC1 | 70% (active) | 12% | 0 | 91% (active) | inactive | inactive | inactive | inactive
19 | CCOc1cccc(C(=O)Nc2nonc2-c2ccc(OC)c(OC)c2)c1 | 95% (active) | 11% | 4 | 92% (active) | inactive | inactive | inactive | inactive
20 | CS(=O)(=O)c1ccc(-n2nc(C(F)(F)F)cc2-c2ccc(/C=N/OCC(=O)O)o2)cc1 | 0% | -15% | -7 | 87% (active) | inactive | inactive | inactive | inactive
21 | O=C(CSc1nc(-c2ccccc2Cl)ns1)Nc1cccc(F)c1 | 81% (active) | -5% | -1 | 93% (active) | inactive | inactive | inactive | inactive

Row | SMILES | growth inhibition [1] | inhibition [2] | inhibition [3] [%] | growth inhibition [4] | outcome [5] | outcome [6] | outcome [7] | outcome [8]
22 | Oc1ccc2[nH]c(-c3cccc(F)c3)nc2c1CN1CCC(N2CCCC2)CC1 | 54% (active) | 0% | -6 | 100% (active) | inactive | inactive | inactive | inactive
23 | CC(C)c1sc(-c2ccc(C(C)(C)C)cc2)nc1C(=O)NCCCN1CCCC1=O | 92% (active) | -2% | 1 | 96% (active) | inactive | inactive | inactive | inactive
24 | CC(Oc1ccc(Cl)cc1)C(=O)N(C)C1CCN(CCCCCNC(=O)/C=C/c2ccc(Cl)c(Cl)c2)CC1 (stereo not drawn) | 10% | 61% (active) | -2 | 85% (active) | inactive | inactive | inactive | inactive
25 | Cc1nc(-c2cccc(Nc3nccc(NCC(O)c4ccccc4C)n3)c2)cs1 (stereo not drawn) | 14% | 38% | -2 | 92% (active) | inactive | inactive | inactive | inactive
26 | Oc1ccc(CCNCCCCCCNCCc2ccc(Cl)c(Cl)c2)cc1O | 2% | 21% | -1 | 101% (active) | inactive | inactive | inactive | inactive
27 | COc1cc2c(cc1OC)C(C(=O)Nc1cc(OC)c(OC)c(OC)c1)C(c1ccc(SC)cc1)N(C)C2=O (stereo not drawn) | 64% (active) | 14% | 2 | 97% (active) | inactive | inactive | inactive | inactive
28 | FC(F)(F)Oc1ccc(-c2cnc3ccc(NCc4ccncc4)nn23)cc1 | 54% (active) | 19% | -3 | 97% (active) | inactive | inactive | inactive | inactive
29 | FC(F)(F)c1ccc(N2CCCN(Cc3cccc(-c4ccccc4CNCc4ccc5c(c4)OCO5)c3)CC2)nc1 | 11% | 23% | 3 | 87% (active) | inactive | inactive | inactive | inactive
30 | C=CCn1c(SCC(=O)Nc2cc(C)ccc2OC)nc2sc(C)cc2c1=O | 86% (active) | 6% | -5 | 100% (active) | inactive | inactive | inactive | inactive
31 | CCCCCCCCCN(CCC)C(=O)[C@@H]1OC(C(=O)OC(c2ccccc2)c2ccccc2)=C[C@H](NC(=O)OC(C)(C)C)[C@H]1NC(C)=O | 49% | 0% | -1 | 91% (active) | inactive | inactive | inactive | inactive
32 | COc1cccc(C(=O)Nc2ccc(Nc3nc(C)cc(N(C)C)n3)cc2)c1OC | 9% | -10% | -3 | 90% (active) | inactive | inactive | inactive | inactive
33 | c1cc(-c2ccc(CN3CCCC3)cc2)cc(-c2nc3ccccc3[nH]2)c1 | 52% (active) | 25% | 0 | 100% (active) | inactive | inactive | inactive | inactive
34 | Cc1cc(N(CCN2CCCCC2)CCN2CCCCC2)nc(Nc2ccc(Cl)cc2)n1 | 79% (active) | 19% | -4 | 101% (active) | inactive | inactive | inactive | inactive
35 | O=C(/C=C/c1ccc(Cl)c(Cl)c1)NCCCCCN1CCCN(C(=O)Nc2ccc(C(F)(F)F)cc2)CC1 | 7% | 31% | 3 | 102% (active) | inactive | inactive | inactive | inactive
36 | CCc1cc2c(cc1CC)CC(NC[C@@H](O)c1ccc(O)c3[nH]c(=O)ccc13)C2 | 9% | -3% | -4 | 101% (active) | inactive | inactive | inactive | inactive
37 | COc1ccc2c(OC)c(CNCCCCCCNCc3ccc4cc(OC)ccc4c3OC)ccc2c1 | 49% | 100% (active) | 4 | 98% (active) | inactive | inactive | inactive | inactive
38 | COCCN1CCN(Cc2ccc(-c3cccc(-c4nc5ccccc5[nH]4)c3)cc2)CC1 | 10% | 32% | 0 | 93% (active) | inactive | inactive | inactive | inactive
39 | O=S(=O)(c1c(Cl)cc(Cl)cc1Cl)N1CCCCC(c2ccc(F)c(F)c2)=N1 | 65% (active) | 5% | -1 | 87% (active) | inactive | inactive | inactive | inactive
40 | Cc1cccc(C)c1CNc1cccc(-c2nc(C)c(C)[nH]2)c1 | 44% | 58% (active) | -3 | 99% (active) | inactive | inactive | inactive | inactive
41 | Cc1nc2ccc3ccc(CNc4ccc(C(=O)N[C@@H](CCC(=O)O)C(=O)O)c(F)c4)cc3c2c(=O)[nH]1 | 96% (active) | 41% | -1 | 96% (active) | inactive | inactive | inactive | inactive
